Measurements from PubChem BioAssay AID1159580 (chemical genetic matrix, 2015).
Several values for one entry are separate records, joined by “and”; a condition that tells them apart may be missing. Equal entries are not always repeated. Screen size: about 5,500 compounds; about 2,000 (36%) were called active. Roughly 18% stayed inconclusive and do not appear here. Rule as the data show it: active = normalized growth mostly below about 0.91 (no sharp cut-off); inconclusive = no clear call, values can overlap the other calls; inactive = mostly above about 0.92. Some of the results follow.

Test: chemical genetic growth profiling, strain panel (AID 1159580);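 also: tested at 20 µM; growth read once vehicle control cultures reached saturation at 30 °C; 1 = growth at the plate median or of vehicle wells; lower values mean less growth of the strain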
Conditions: S. cerevisiae deletion strains, growth OD

Measured: normalized growth

CCN1C[C@@]2(COC)C3[C@@H](OC)[C@H]4[C@@H]1[C@]3(C(OC)C[C@H]2O)C1C[C@@]2(O)[C@H](OC(=O)c3ccccc3)C1[C@]4(OC(C)=O)[C@@H](O)[C@@H]2OC (stereo partly drawn)
inactive: locus YAL021C, strain ccr4, stronger effect = lower value 1.03 | locus YAL026C, strain drs2, stronger effect = lower value 1.02 | locus YAL030W, strain snc1, stronger effect = lower value 1 | locus YBL061C, strain skt5, stronger effect = lower value 1 | locus YBR009C, strain hhf1, stronger effect = lower value 1.06 | locus YBR021W, strain FUR4, stronger effect = lower value 0.985 | locus YBR023C, strain chs3, stronger effect = lower value 1.01 | locus YBR171W, strain sec66, stronger effect = lower value 1.01 | locus YBR229C, strain ROT2, stronger effect = lower value 1.02 | locus YBR231C, strain swc5, stronger effect = lower value 0.995 | locus YBR279W, strain paf1, stronger effect = lower value 1.02 | locus YCL011C, strain gbp2, stronger effect = lower value 1.02 | locus YCL016C, strain dcc1, stronger effect = lower value 0.999 | locus YCL029C, strain bik1, stronger effect = lower value 1.03 | locus YCL061C, strain MRC1, stronger effect = lower value 1 | locus YCL069W, strain vba3, stronger effect = lower value 1 | locus YCR088W, strain abp1, stronger effect = lower value 1 | locus YDL005C, strain med2, stronger effect = lower value 1.01 | locus YDL035C, strain GPR1, stronger effect = lower value 1.03 | locus YDL040C, strain nat1, stronger effect = lower value 1 | locus YDL074C, strain BRE1, stronger effect = lower value 1.03 | locus YDL101C, strain DUN1, stronger effect = lower value 1.02 | locus YDL185W, strain tfp1, stronger effect = lower value 1.04 | locus YDL192W, strain arf1, stronger effect = lower value 1.03 | locus YDR001C, strain nth1, stronger effect = lower value 1.01 | locus YDR069C, strain doa4, stronger effect = lower value 0.985 | locus YDR101C, strain arx1, stronger effect = lower value 1.03 | locus YDR137W, strain rgp1, stronger effect = lower value 1.02 | locus YDR150W, strain NUM1, stronger effect = lower value 1.02 | locus YDR159W, strain sac3, stronger effect = lower value 0.978 | locus YDR162C, strain NBP2, stronger effect = lower value 1.05 | locus YDR195W, strain ref2 0.97 | locus YDR297W, strain sur2, stronger effect = lower value 1.04 | locus YDR318W, strain mcm21, stronger effect = lower value 1.03 | locus YDR334W, strain swr1, stronger effect = lower value 1.02 | locus YDR335W, strain msn5, stronger effect = lower value 1.01 | locus YDR388W, stronger effect = lower value 1.03 | locus YDR392W, strain spt3, stronger effect = lower value 0.907 | locus YDR502C, strain sam2, stronger effect = lower value 1.03 | locus YEL003W, strain gim4, stronger effect = lower value 1.02 | locus YEL037C, strain rad23, stronger effect = lower value 1.01 | locus YEL061C, strain CIN8 (second series), stronger effect = lower value 1.01 | locus YEL061C, strain CIN8, stronger effect = lower value 1.02 | locus YER015W, strain faa2, stronger effect = lower value 1.01 | locus YER016W, strain bim1, stronger effect = lower value 1 | locus YER110C, stronger effect = lower value 1.04 | locus YER111C, strain swi4, stronger effect = lower value 1.01 | locus YER155C, strain BEM2 (second series), stronger effect = lower value 0.973 | locus YER155C, strain BEM2, stronger effect = lower value 1 | locus YER167W, strain BCK2, stronger effect = lower value 1.03 | locus YFR010W, strain ubp6, stronger effect = lower value 1.01 | locus YGL078C, strain dbp3, stronger effect = lower value 1.03 | locus YGL086W, strain mad1, stronger effect = lower value 1.02 | locus YGL167C, strain pmr1, stronger effect = lower value 0.998 | locus YGL173C, strain kem1, stronger effect = lower value 1.02 | locus YGL227W, strain vid30, stronger effect = lower value 1.01 | locus YGL240W, strain doc1, stronger effect = lower value 0.987 | locus YGL248W, strain PDE1, stronger effect = lower value 1.02 | locus YGL253W, strain hxk2, stronger effect = lower value 1.01 | locus YGR135W, strain pre9, stronger effect = lower value 1.03 | locus YGR252W, strain gcn5, stronger effect = lower value 1.01 | locus YHR013C, strain ard1, stronger effect = lower value 0.995 | locus YHR027C, strain rpn1, stronger effect = lower value 1.01 | locus YHR030C, strain SLT2, stronger effect = lower value 1.02 and 0.957 | locus YHR079C, strain IRE1 (second series), stronger effect = lower value 1.03 | locus YHR079C, strain IRE1, stronger effect = lower value 0.967 | locus YHR094C, strain hxt1, stronger effect = lower value 1.03 | locus YHR129C, strain ARP1, stronger effect = lower value 1.02 | locus YHR142W, strain chs7, stronger effect = lower value 1.03 | locus YHR200W, strain rpn10, stronger effect = lower value 1.04 | locus YIL066C, strain RNR3, stronger effect = lower value 1.04 | locus YIL073C, strain SPO22, stronger effect = lower value 1.13 | locus YIL125W, strain kgd1, stronger effect = lower value 1.03 | locus YIR030C, strain dcg1, stronger effect = lower value 1.03 | locus YJL092W, strain hpr5, stronger effect = lower value 1 | locus YJL095W, strain BCK1 (second series), stronger effect = lower value 1.02 | locus YJL095W, strain BCK1, stronger effect = lower value 1.04 and 1 | locus YJL115W, strain asf1, stronger effect = lower value 1.01 | locus YJL129C, strain trk1, stronger effect = lower value 1.01 | locus YJL134W, strain LCB3, stronger effect = lower value 1.01 | locus YJL154C, strain vps35, stronger effect = lower value 1 | locus YJL164C, strain tpk1, stronger effect = lower value 1.02 | locus YJL166W, strain qcr8, stronger effect = lower value 0.989 | locus YJL168C, strain set2, stronger effect = lower value 1.03 | locus YJL187C, strain SWE1 (second series), stronger effect = lower value 1.04 | locus YJL187C, strain SWE1, stronger effect = lower value 1.03 | locus YJR043C, strain POL32, stronger effect = lower value 1.03 | locus YJR066W, strain TOR1, stronger effect = lower value 0.975 | locus YKL009W, strain mrt4, stronger effect = lower value 1.05 | locus YKL068W, stronger effect = lower value 1.05 | locus YKL085W, strain MDH1 (second series), stronger effect = lower value 1.03 | locus YKL085W, strain MDH1, stronger effect = lower value 1.03 | locus YKL160W, strain elf1, stronger effect = lower value 0.963 | locus YKR001C, strain vps1, stronger effect = lower value 1.01 | locus YKR026C, strain gcn3, stronger effect = lower value 1.01 | locus YKR091W, strain srl3, stronger effect = lower value 1.01 | locus YLL001W, strain dnm1, stronger effect = lower value 0.992 | locus YLL026W, stronger effect = lower value 1 | locus YLL041C, strain sdh2, stronger effect = lower value 1.01 | locus YLR027C, strain aat2, stronger effect = lower value 1 | locus YLR039C, strain RIC1, stronger effect = lower value 1.09 | locus YLR058C, strain SHM2, stronger effect = lower value 1.03 | locus YLR102C, strain apc9, stronger effect = lower value 1.03 | locus YLR113W, strain HOG1, stronger effect = lower value 0.94 | locus YLR221C, strain rsa3, stronger effect = lower value 0.999 | locus YLR258W, strain gsy2, stronger effect = lower value 1.01 | locus YLR262C, strain YPT6 (second series), stronger effect = lower value 0.994 | locus YLR262C, strain YPT6, stronger effect = lower value 1.13 | locus YLR268W, strain sec22, stronger effect = lower value 1.02 | locus YLR320W, strain mms22, stronger effect = lower value 0.991 | locus YLR330W, strain CHS5, stronger effect = lower value 1.02 | locus YLR342W, strain FKS1 (second series), stronger effect = lower value 1.02 | locus YLR342W, strain FKS1, stronger effect = lower value 1.01 | locus YLR357W, strain rsc2, stronger effect = lower value 1.01 | locus YLR370C, strain arc18, stronger effect = lower value 1.02 | locus YLR371W, strain rom2, stronger effect = lower value 1.02 | locus YLR384C, strain iki3, stronger effect = lower value 1.01 | locus YLR418C, strain cdc73, stronger effect = lower value 1.04 | locus YML016C, strain PPZ1, stronger effect = lower value 1.02 | locus YML032C, strain rad52, stronger effect = lower value 1.02 | locus YML120C, strain ndi1, stronger effect = lower value 1.01 | locus YML124C, strain tub3, stronger effect = lower value 1.04 | locus YMR058W, strain fet3, stronger effect = lower value 1.01 | locus YMR078C, strain ctf18, stronger effect = lower value 1.06 | locus YMR125W, strain sto1, stronger effect = lower value 0.973 | locus YMR129W, stronger effect = lower value 1.01 | locus YMR205C, strain PFK2, stronger effect = lower value 0.966 | locus YMR223W, strain ubp8, stronger effect = lower value 1.02 | locus YMR231W, strain pep5, stronger effect = lower value 1.01 | locus YMR307W, strain GAS1, stronger effect = lower value 1.01 | locus YNL067W, strain RPL9B, stronger effect = lower value 1.04 | locus YNL071W, strain lat1, stronger effect = lower value 1 | locus YNL128W, strain TEP1, stronger effect = lower value 1.02 | locus YNL183C, strain NPR1, stronger effect = lower value 0.937 | locus YNL209W, strain ssb2, stronger effect = lower value 1.01 | locus YNL233W, strain BNI4, stronger effect = lower value 1.03 | locus YNL248C, strain rpa49, stronger effect = lower value 0.953 | locus YNL250W, strain rad50, stronger effect = lower value 1.04 | locus YNL271C, strain bni1, stronger effect = lower value 1.04 | locus YNL298W, strain CLA4, stronger effect = lower value 1.05 | locus YNL307C, strain MCK1, stronger effect = lower value 1.05 | locus YNL322C, strain KRE1 (second series), stronger effect = lower value 0.998 | locus YNR049C, strain mso1, stronger effect = lower value 1.01 | locus YNR052C, strain pop2, stronger effect = lower value 1.02 | locus YOL012C, strain htz1 1.37 | locus YOL147C, strain pex11, stronger effect = lower value 1.02 | locus YOR001W, strain rrp6, stronger effect = lower value 1 | locus YOR061W, strain CKA2, stronger effect = lower value 1.02 | locus YOR069W, strain VPS5, stronger effect = lower value 1.01 | locus YOR070C, strain gyp1, stronger effect = lower value 1.01 | locus YOR080W, strain dia2, stronger effect = lower value 0.998 | locus YOR083W, strain WHI5, stronger effect = lower value 0.968 | locus YOR106W, strain vam3, stronger effect = lower value 0.988 | locus YOR136W, strain idh2, stronger effect = lower value 1.04 | locus YOR144C, strain elg1, stronger effect = lower value 1.01 | locus YOR184W, strain ser1, stronger effect = lower value 1.02 | locus YOR231W, strain MKK1, stronger effect = lower value 0.966 | locus YOR265W, strain rbl2, stronger effect = lower value 0.999 | locus YOR270C, strain vph1, stronger effect = lower value 0.981 | locus YOR290C, strain snf2, stronger effect = lower value 1 | locus YOR316C, strain cot1, stronger effect = lower value 1.04 | locus YPL051W, strain arl3, stronger effect = lower value 0.988 | locus YPL055C, strain LGE1, stronger effect = lower value 1.05 | locus YPL078C, strain atp4, stronger effect = lower value 0.958 | locus YPL106C, strain sse1, stronger effect = lower value 1 | locus YPL240C, strain hsp82, stronger effect = lower value 1.01 | locus YPL241C, strain CIN2, stronger effect = lower value 1.02 | locus YPL256C, strain CLN2, stronger effect = lower value 0.986 | locus YPR119W, strain clb2, stronger effect = lower value 1.03 | locus YPR141C, strain kar3, stronger effect = lower value 1.03 | locus YPR163C, strain tif3, stronger effect = lower value 1.01 | locus YPR167C, strain met16, stronger effect = lower value 1.04 | strain wtn01, stronger effect = lower value 1.03
